12-LOX inh: Primary qHTS assay for inhibitors of human arachidonate 12S-lipoxygenase (ALOX12): Round 2; purified 12hLO, xylenol orange hydroperoxide absorbance; hit rate 1.1% among 580,000; Polyunsaturated fatty acid lipoxygenase ALOX12 (Homo sapiens), P18054; Potency, µM (highest dose often 108 µM), without a hit: at the top dose activity change, negative = inhibition, actives largely listed as inhibitors; note: potency is the fitted concentration of half-maximal effect; % is set by controls: 0 for no effect and ±100 for the full control effect
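Purified human 12hLO (150 nM final) in 25 mM Hepes, 0.01% Triton X-100, pH 7.0 was preincubated 15 min at room temperature with compound. Then 40 uM arachidonic acid was added, 30 min. Hydroperoxide was read by Fe-XO absorbance ratio 573/405 nm.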
Vif-A3G inh: qHTS for Inhibitors of Vif-A3G Interactions: qHTS; Potency, µM (titrated, usually from 46.1 µM), without a hit: at the highest dose activity, negative = active, most hits filed as inhibitors; HeLa A3G-eYFP + Vif (tagged APOBEC3G with the HIV-1 protein that degrades it), YFP fluorescence, overnight; DNA dC->dU-editing enzyme APOBEC-3G (Homo sapiens), Q9HC16; hit rate 0.076% among 410,000; note: potency is the fitted concentration of half-maximal effect; % is set by controls: 0 for no effect and ±100 for the full control effect; nearly all actives have a fitted effect of over 60% in size
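HeLa cells stably expressing Vif and C-terminally eYFP-tagged A3G, seeded overnight at 37 deg C, then exposed to compound by pintool overnight at 37 deg C. Rise in yellow fluorescence (Ex 488/Em 500-530, Acumen) marks blocked Vif-driven A3G degradation.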
PTAP TSG101 blk: qHTS Assay for Iinhibitors of HIV-1 Budding by Blocking the Interaction of PTAP/TSG101. Tumor susceptibility gene 101 protein (Homo sapiens), Q99816. Fluorescence polarization, FITC-PTAP peptide / Tsg101 binding. Potency, µM (series often up to 115 µM), inactives show at the top dose activity change, negative = inhibition, usual class: inhibitors. 340,000 tested, under 10 active. AID 493005, 2010; active = well fitted inhibition curve with a large enough effect in the main read-out, with a control signal flat, not every such curve was filed as active; inconclusive = small, poorly fitted or top-dose-only effect, or effect the other way, or a change in a side signal; inactive = no such curve, though single readings can be large or run the other way; note: potency is the fitted concentration of half-maximal effect; % of control where 0% means no effect
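Fluorescence anisotropy tracks displacement of a FITC-tagged PTAP peptide (50 nM) from the Tsg101 binding domain (10 uM), following a 20 min room-temperature incubation at pH 7.5.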
pAkt inh: HTS Assay for Inhibitors of Akt Phophorylation: Primary Screen; activity change, % for hits at 50 µM; Neuro2A IGF-stimulated pAkt S473 HTRF, 20 min; hits give low values; AID 651550, 2012; hit rate 0.32% among 360,000; in the data active = activity change below about -80%; inconclusive = mostly about -51% to -80%; note: % is set by controls: 0 for no effect and ±100 for the full control effect
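Single-point screen (50 µM final compound) in Neuro2A cells stimulated 20 min with 6 nM IGF at 37 deg C. After lysis, Ser473-phosphorylated Akt read by HTRF (ex 330 nm, em 615/665 nm) as the 665/615 ratio.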
S-ASM inh: Inhibitors of Secretory Acid Sphingomyelinase (S-ASM): qHTS; Sphingomyelin phosphodiesterase (Homo sapiens), P17405; placental ASM, HMU-PC fluorogenic substrate, 60 min; Potency, µM (series often up to 57.5 µM), inactives show at the top dose activity change, negative = inhibition, hits mostly inhibitors; hit rate 0.006% among 340,000; note: potency is the fitted concentration of half-maximal effect
Target sequence (P17405 47-631 limits assumed): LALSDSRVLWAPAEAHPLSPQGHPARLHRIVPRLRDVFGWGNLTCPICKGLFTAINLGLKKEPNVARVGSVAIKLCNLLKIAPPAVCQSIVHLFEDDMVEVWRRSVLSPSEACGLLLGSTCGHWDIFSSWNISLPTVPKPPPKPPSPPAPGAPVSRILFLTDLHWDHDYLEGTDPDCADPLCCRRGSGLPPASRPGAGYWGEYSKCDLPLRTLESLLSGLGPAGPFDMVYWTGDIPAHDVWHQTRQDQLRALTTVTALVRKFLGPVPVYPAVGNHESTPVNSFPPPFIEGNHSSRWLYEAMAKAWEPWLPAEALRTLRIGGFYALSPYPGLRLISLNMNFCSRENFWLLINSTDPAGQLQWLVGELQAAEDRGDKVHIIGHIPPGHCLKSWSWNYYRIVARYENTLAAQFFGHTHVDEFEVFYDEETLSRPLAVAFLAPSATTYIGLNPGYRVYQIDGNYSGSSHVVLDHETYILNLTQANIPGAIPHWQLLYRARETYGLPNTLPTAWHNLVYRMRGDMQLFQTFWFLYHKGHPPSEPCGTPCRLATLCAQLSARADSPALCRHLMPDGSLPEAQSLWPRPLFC
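Human placenta-derived ASM enzyme was preincubated with compound for 10 minutes at room temperature, then given fluorogenic substrate HMU-PC0 (9 uM final) for 60 minutes at 37 °C; a pH 10 stop preceded fluorescence reading at Ex 386/Em 447 nm.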
Vif-A3F inh: qHTS for Inhibitors of Vif-A3F Interactions: qHTS | Potency, µM (highest dose often 46.1 µM), inactives show at the top dose activity, negative = active | HeLa A3F-eYFP + Vif (tagged APOBEC3F with the HIV-1 protein that degrades it), YFP fluorescence increase | hit rate 0.2% among 390,000; note: potency is the fitted concentration of half-maximal effect; % of control where 0% means no effect; nearly all actives have a fitted effect of over 65% in size
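Fluorescence increase (Ex 488/Em 500-530) after overnight compound treatment at 37 deg C flags inhibition of Vif-driven A3F-eYFP loss in stable HeLa A3F-eYFP/Vif cells seeded overnight beforehand.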
* = called active by the depositor; i = inactive; u = inconclusive; x = no result shown; ! = not confirmed by another sample; [ ] = another dose, or the depositor's remark. The list is not random: actives were taken first. Their share in the collection is about 1.4%. Unless noted, calls come from the whole dose curve; as a rule, active = well fitted curve in the direction sought with a large enough effect; inconclusive = small, poorly fitted or top-dose-only effect, or another doubt; inactive = no such curve, though single readings can be large; an effect the other way counts as inactive or inconclusive.

SMILES	12-LOX inh	Vif-A3G inh	PTAP TSG101 blk	pAkt inh	S-ASM inh	Vif-A3F inh
CC(=O)Nc1cc(-c2ccccc2N(C)C)cn2c(-c3ccccc3)cnc12	45µM*	-14%	x	i	x	x
O=C(NCc1ccco1)c1cc(-c2cccs2)nc2ccccc12	u	-5%	-4%	i	55%	-6%
CC(=O)C1=C(O)C(=O)N(c2cc(C(C)(C)C)on2)C1c1ccc(Br)cc1 (stereo unspecified)	45µM*	0%	-12%	i	17%	7%
S=c1[nH]nc(Nc2ccccc2Cl)s1	32µM*	-3%	-1%	i	-4%	-5%
O=C(NCCc1cccc2cccnc12)NC1CCN(CC2CCCCC2)CC1	-9%	x	x	x	x	x
CCNc1nc(-c2ccc(NC(C)=O)cc2)cs1	28µM*	x	x	x	x	x
O=C(Nc1ccccc1)O[C@@H]1CO[C@H]2[C@@H]1OC[C@@H]2NC(=S)Nc1ccccc1	71µM*	x	x	x	x	x
O=S(=O)(Nc1cccnc1)c1cccc(Cl)c1	1%	1%	0%	i	-1%	-3%
CN(Cc1cc(-c2cccs2)n[nH]1)C[C@@H]1CCCN2CCCC[C@H]12	14%	x	x	x	x	x
CCN(CC)c1ccc(NC(=O)Nc2ccccc2C(F)(F)F)cc1	102%	-2%	2%	-116%*	9%	7%
Cc1cccc(C2CCCN2C(=O)Nc2ccc(C)c(C)c2)c1 (stereo unspecified)	-11%	x	x	x	x	x
CC(NC(=O)C1CCC1)c1ccc2c(c1)OCO2 (stereo unspecified)	-20%	1%	-4%	i	4%	1%
O=C(CSc1nc2ccc(Cl)cc2[nH]1)c1ccc2c(c1)OCO2	11µM*	1%	-3%	x	2%	-5%
O=C(/C=C/c1ccc(Br)cc1)NC(=O)c1ccccc1O	10%	-13%	-4%	i	-4%	-12%
O=C1CC(c2ccc(O)c(O)c2)Oc2c1ccc(O)c2O (stereo unspecified)	35µM*	-2%	-1%	i	-4%	5%
CC(=O)N1CC2(CCN(Cc3cccc(C(N)=O)c3)C2)Cc2ccccc21 (stereo unspecified)	4%[6.33 µM]	x	x	x	x	x
CN(C)c1ccc(/C=N/NC(=O)c2ccccc2Cl)cc1	-8%	10µM*	1%	i	2%	2%
O=C(N/N=C/c1c(O)n(-c2ccc(Cl)cn2)c(=O)c2ccccc12)C1CC1	3%	-1%	7%	i	7%	-19%
NS(=O)(=O)Cc1cccc(C(=O)O)c1	-9%	x	x	x	x	x
C/C(=N\NC(=S)NCCc1ccccc1)c1cccs1	45µM*	-6%	-19%	i	-1%	2%
CC(=O)Nc1ccc(Nc2nc(-c3sc(C)nc3C)cs2)cc1	16µM*!	-12%	-2%	i	-1%	-6%
O=C(NC[C@H]1O[C@@H](CO)[C@@H](O)[C@H]1N1CCCC1)c1ccccc1	11%[176 µM]	x	x	x	x	x
CCCCCCn1c(SCCc2ccccc2)nc2c1c(=O)[nH]c(=O)n2C	4%	x	x	x	x	x
CCOc1ccccc1OCCN1CCC(Cc2ccccc2)CC1	-23%	-4%	3%	i	-4%	0%
COc1cc(/C=C2\CC/C(=C\c3cc(OC)c(O)c(OC)c3)C2=O)cc(OC)c1O	20µM*	-11%	6%	i	-26%	-19%
CCCCCC1=CCC/C1=N\NC(=O)C(N)=O	-20%	x	x	x	x	x
CC(=O)c1cccc(NC(=O)C(C)N(C)Cc2ccccc2N2CCCCC2)c1 (stereo unspecified)	-5%	x	x	x	x	x
